Results as given in PMC8384837, “Expanding the binding specificity for RNA recognition by a PUF domain”.

Assays:
Assay in all cases: yeast three-hybrid, YBZ-1, SC-Leu-His + 0.5 mM 3-AT, 4 days
Settings in all cases: tags: N-Gal4 AD-HA kept; label: inside an RPR1-promoter hybrid RNA with tandem MS2 sites; ssRNA
PUM1 PUF domain R1-RTS = PUM1 PUF domain R1-RTS (Homo sapiens, UniProt Q14671 828-1176, S863R;R864T;Q867S)
Outline: (§1)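 Pumilio-1 PUF domain libraries, randomized (NNK) at the three base-contacting residues of each repeat, were co-expressed with matching RNA elements from a centromeric plasmid in strain YBZ-1 (LexA–MS2 coat fusion, HIS3 reporter). Transformants were plated on SC-Leu (input) and SC-Leu-His + 0.5 mM 3-AT (selection) for four days, and repeat regions were PCR-amplified and Illumina-sequenced. The interaction score is the log2 change in variant frequency from input to selection, with pseudocount 1 where absent.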

PUM1 PUF domain R4-ANC = PUM1 PUF domain R4-ANC (Homo sapiens, UniProt Q14671 828-1176, N971A;H972N;Q975C)
Outline: as §1

PUM1 PUF domain R4-CMC = PUM1 PUF domain R4-CMC (Homo sapiens, UniProt Q14671 828-1176, N971C;H972M;Q975C)
Outline: as §1

PUM1 PUF domain R7-KPV = PUM1 PUF domain R7-KPV (Homo sapiens, UniProt Q14671 828-1176, S1079K;N1080P;E1083V)
Outline: as §1

PUM1 PUF domain R6-YWR = molecular target: T1, PUM1 PUF domain R6-YWR (Homo sapiens, UniProt Q14671 828-1176, N1043Y;Y1044W;Q1047R)
T1 sequence: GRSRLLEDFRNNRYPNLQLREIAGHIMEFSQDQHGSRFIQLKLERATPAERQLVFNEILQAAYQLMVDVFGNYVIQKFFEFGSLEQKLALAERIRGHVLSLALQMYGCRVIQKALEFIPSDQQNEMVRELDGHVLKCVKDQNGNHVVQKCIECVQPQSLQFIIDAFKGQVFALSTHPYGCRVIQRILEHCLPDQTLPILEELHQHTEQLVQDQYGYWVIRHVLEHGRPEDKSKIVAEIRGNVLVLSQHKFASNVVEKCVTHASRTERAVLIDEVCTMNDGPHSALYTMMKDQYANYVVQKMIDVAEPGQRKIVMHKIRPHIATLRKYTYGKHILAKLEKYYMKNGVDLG
Outline: as §1

PUM1 PUF domain R1-RQS = PUM1 PUF domain R1-RQS (Homo sapiens, UniProt Q14671 828-1176, S863R;R864Q;Q867S)
Outline: as §1

PUM1 PUF domain R1-GKK = PUM1 PUF domain R1-GKK (Homo sapiens, UniProt Q14671 828-1176, S863G;R864K;Q867K)
Outline: as §1

PUM1 PUF domain R1-KVI = PUM1 PUF domain R1-KVI (Homo sapiens, UniProt Q14671 828-1176, S863K;R864V;Q867I)
Outline: as §1

PUM1 PUF domain R5-QMW = PUM1 PUF domain R5-QMW (Homo sapiens, UniProt Q14671 828-1176, C1007Q;R1008M;Q1011W)
Outline: as §1

Chain of PUM1 PUF domain R4-ANC (Q14671 828-1176 N971A/H972N/Q975C): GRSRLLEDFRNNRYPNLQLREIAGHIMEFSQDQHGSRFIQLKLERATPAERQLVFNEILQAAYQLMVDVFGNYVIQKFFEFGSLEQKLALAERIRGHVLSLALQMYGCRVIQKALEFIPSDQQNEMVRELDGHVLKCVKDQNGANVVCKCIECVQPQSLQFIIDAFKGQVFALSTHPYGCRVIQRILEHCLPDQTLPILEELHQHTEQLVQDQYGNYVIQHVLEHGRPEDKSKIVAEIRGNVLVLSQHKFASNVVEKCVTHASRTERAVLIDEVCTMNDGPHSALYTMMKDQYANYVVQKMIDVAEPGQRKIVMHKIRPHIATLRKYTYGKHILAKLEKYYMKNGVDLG
Chain of PUM1 PUF domain R4-CMC (Q14671 828-1176 N971C/H972M/Q975C): as the sequence (Q14671 828-1176 N971A/H972N/Q975C) above, with A144C, N145M counted along it
Chain of PUM1 PUF domain R1-RQS (Q14671 828-1176 S863R/R864Q/Q867S): as the sequence (Q14671 828-1176 N971A/H972N/Q975C) above, with S36R, R37Q, Q40S, A144N, N145H, C148Q counted along it
Chain of PUM1 PUF domain R5-QMW (Q14671 828-1176 C1007Q/R1008M/Q1011W): as the sequence (Q14671 828-1176 N971A/H972N/Q975C) above, with A144N, N145H, C148Q, C180Q, R181M, Q184W counted along it
Chain of PUM1 PUF domain R1-GKK (Q14671 828-1176 S863G/R864K/Q867K): as the sequence (Q14671 828-1176 N971A/H972N/Q975C) above, with S36G, R37K, Q40K, A144N, N145H, C148Q counted along it
Chain of PUM1 PUF domain R1-KVI (Q14671 828-1176 S863K/R864V/Q867I): as the sequence (Q14671 828-1176 N971A/H972N/Q975C) above, with S36K, R37V, Q40I, A144N, N145H, C148Q counted along it

## GGCUAGAACUAGUGGAUCCCCCGGCGCCCGGCGGCUCGAGCCCGGGUAAGUGUAAAUCGUCUGCAUGCCGCCGGGCGCCAUGCCUGCAGGUCGACUCUAGAAAACAUG
PUM1 PUF domain R1-RTS
  binding signal: 4.45 log2 enrichment (interaction score)

## GGCUAGAACUAGUGGAUCCCCCGGCGCCCGGCGGCUCGAGCCCGGGUAAGUGUACAUAGUCUGCAUGCCGCCGGGCGCCAUGCCUGCAGGUCGACUCUAGAAAACAUG
PUM1 PUF domain R4-ANC
  binding signal: 2.65 log2 enrichment (interaction score)
PUM1 PUF domain R4-CMC
  binding signal: 2.87 log2 enrichment (interaction score)

## GGCUAGAACUAGUGGAUCCCCCGGCGCCCGGCGGCUCGAGCCCGGGUAAGUUUAAAUAGUCUGCAUGCCGCCGGGCGCCAUGCCUGCAGGUCGACUCUAGAAAACAUG
PUM1 PUF domain R7-KPV
  binding signal: 4.82 log2 enrichment (interaction score)

## GGCUAGAACUAGUGGAUCCCCCGGCGCCCGGCGGCUCGAGCCCGGGUAAGUGAAAAUAGUCUGCAUGCCGCCGGGCGCCAUGCCUGCAGGUCGACUCUAGAAAACAUG
PUM1 PUF domain R6-YWR
  binding signal: 6.63 log2 enrichment (interaction score)

## GGCUAGAACUAGUGGAUCCCCCGGCGCCCGGCGGCUCGAGCCCGGGUAAGUGUAUAUAGUCUGCAUGCCGCCGGGCGCCAUGCCUGCAGGUCGACUCUAGAAAACAUG
PUM1 PUF domain R4-ANC
  binding signal: 4.27 log2 enrichment (interaction score)
PUM1 PUF domain R4-CMC
  binding signal: 5.2 log2 enrichment (interaction score)

## GGCUAGAACUAGUGGAUCCCCCGGCGCCCGGCGGCUCGAGCCCGGGUAAGUCUAAAUAGUCUGCAUGCCGCCGGGCGCCAUGCCUGCAGGUCGACUCUAGAAAACAUG
PUM1 PUF domain R7-KPV
  binding signal: 4.07 log2 enrichment (interaction score)

## GGCUAGAACUAGUGGAUCCCCCGGCGCCCGGCGGCUCGAGCCCGGGUAAGUGUAAAUUGUCUGCAUGCCGCCGGGCGCCAUGCCUGCAGGUCGACUCUAGAAAACAUG
PUM1 PUF domain R1-RQS
  binding signal: 3.04 log2 enrichment (interaction score)
PUM1 PUF domain R1-GKK
  binding signal: 5.09 log2 enrichment (interaction score)
PUM1 PUF domain R1-RTS
  binding signal: 4.22 log2 enrichment (interaction score)
PUM1 PUF domain R1-KVI
  binding signal: 4.79 log2 enrichment (interaction score)

## GGCUAGAACUAGUGGAUCCCCCGGCGCCCGGCGGCUCGAGCCCGGGUAAGUGUGAAUAGUCUGCAUGCCGCCGGGCGCCAUGCCUGCAGGUCGACUCUAGAAAACAUG
PUM1 PUF domain R5-QMW
  binding signal: 2.85 log2 enrichment (interaction score)
